# Records with an inconclusive call do not appear. Unmarked numbers belong to inactive results. Calls come from the whole dose curve; as a rule, active = well fitted cell-killing curve with a large enough effect; inconclusive = small, poorly fitted or top-dose-only effect, or effect the other way; inactive = flat fitted curve, though single readings scatter.
# Tested on: Tov112D
# Test: Primary qHTS to identify gynecologic anti-cancer compounds using libraries of approved drugs and bioactive compounds (AID 1345084); note: nearly all actives have a fitted effect of over 55% in size
# Details: Gynecologic cancer cell panel viability, ATPlite luminescence, 48 h; series mostly up to 57.5 µM; activity change, negative = cytotoxicity: at the top concentration
# Summary of the method: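 Five-point cytotoxicity, 48 h drug exposure at 37 C, 5% CO2, on cells seeded 16 h beforehand. ATP content read by ATPlite luminescence.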
# % is set by controls: 0 for no effect and ±100 for the full control effect.
row,Compound,"activity change, negative = cytotoxicity"
1,CC1(C)CC[C@]2(C(=O)OC3OC(CO)C(O)C(O)C3O)CC[C@]3(C)C(=CCC4[C@@]5(C)C[C@@H](O)[C@H](OC6OC(C(=O)O)C(O)C(O)C6O)C(C)(C)C5CC[C@]43C)[C@@H]2C1 (some centres undefined),0.489% [at 11.6 µM]
2,O=[N+]([O-])c1cc(Cl)ccc1S(=O)(=O)N1CCN(Cc2ccccc2)CC1,11.6%
3,COc1cc(C(=O)OC[C@H]2O[C@@H](OC(C)(C)C(=O)O)[C@H](O)[C@@H](O)[C@@H]2O)cc(OC)c1O,8.2% [at 25.3 µM]
4,C/C=C(/C)C(=O)OC1C2OC2C2(CO2)C2C3OC(=O)C(C)C3CCC12C (centres undefined),-8.29% [at 38.5 µM]
5,COc1cccc(CNc2ccc(S(=O)(=O)Nc3nc4ccccc4s3)cc2)c1O,7.9%
6,C[C@]1(O)CC[C@@H]2C(C(=O)O)=CO[C@@H](O[C@@H]3O[C@H](CO)[C@@H](O)[C@H](O)[C@H]3O)[C@@H]21,1.4% [at 38.5 µM]
7,C/C=C(\C)C(=O)OC[C@H]1O[C@@H](O[C@H]2[C@@H](O[C@H]3O[C@H](CO)[C@@H](O)[C@H](O)[C@H]3O[C@@H]3O[C@H](CO)[C@@H](O)[C@H](O)[C@H]3O)O[C@H](COC(=O)/C(C)=C/C)[C@@H](O)[C@@H]2O)[C@H](O)[C@@H](O)[C@@H]1O,-8.88% [at 11.6 µM]
8,C=CC(C)(CC/C=C(\C)C(=O)OC)OC1OC(COC(=O)CC(C)(O)CC(=O)O)C(O)C(O)C1O (centres undefined),0.641% [at 25.3 µM]
9,OC[C@H]1O[C@@H](Oc2cc(O)cc(-c3cc4ccc(O[C@@H]5O[C@H](CO)[C@@H](O)[C@H](O)[C@H]5O)cc4o3)c2)[C@H](O)[C@@H](O)[C@@H]1O,0.0688% [at 25.3 µM]
10,CC1=C[C@H](O)[C@H]2C(C)(C)CCC[C@]2(C)[C@@]1(O)CO,10.4%
11,CC1OC(O[C@@H]2[C@H](O)[C@@H](OC3OC(CO)C(O)C(O)C3O)[C@H](OC(=O)[C@]34CCC(C)(C)C[C@H]3C3=CCC5[C@@]6(C)CC[C@H](O[C@@H]7O[C@H](C(=O)O)[C@@H](O)[C@H](O[C@@H]8OC[C@@H](O)[C@H](O)[C@H]8O)[C@H]7O[C@@H]7O[C@H](CO)[C@H](O)[C@H](O)[C@H]7O)[C@@](C)(C=O)C6CC[C@@]5(C)[C@]3(C)C[C@H]4O)O[C@@H]2C)C(O)C(O)C1OC1OCC(O)C(O)C1O (some centres undefined),1.65% [at 6.55 µM]
12,COc1cc2nc(=NC(=O)c3cccnc3)n3c(c2cc1OC)NCC3,-1.05%
13,COc1c2c(c(C)c3c1C(=O)OC3)OC1(C)CC(O)C34OC(OC)(CC(O)C3(C)C1C2)OC4(C)C (centres undefined),-0.492% [at 25.3 µM]
14,CC1CCCCCCCc2cc(O)cc(O)c2C(=O)O1 (centres undefined),3.74%
15,C=C1Cc2c(Cl)cc3[nH]c4c5c3c2[C@@]2(O)[C@@H]1C[C@@H]2C(C)(C)O[C@H]5C1CC[C@@]2(O)[C@@]35O[C@@H]3[C@H]3OC(C)(C)[C@H]3O[C@H]5CC[C@]2(C)[C@@]41C (some centres undefined),9.16% [at 25.3 µM]
16,C[C@@H]1[C@H]2[C@H](O[C@@H]3O[C@H](CO)[C@@H](O)[C@H](O)[C@H]3O)OC=C(C(=O)O)[C@H]2C[C@@H]1OC(=O)/C=C/c1ccc(O)cc1,1.25% [at 25.3 µM]
17,C/C(CO)=C1/CCC23COC(C2)C(O)(C(=O)O)CCC13 (centres undefined),-1.29%
18,CC1(C(=O)O)CCCC2(C)C3CCC4CC3(CCC12)CC4(O)CO (centres undefined),-10.8% [at 38.5 µM]
19,CC(C)(O)C1OC1C1=CC(=O)C2(C)OC2C1O (centres undefined),5.33%
20,C[C@@H]1CC[C@]2(C(=O)O[C@@H]3O[C@H](CO[C@@H]4O[C@H](CO)[C@@H](O)[C@H](O)[C@H]4O)[C@@H](O)[C@H](O)[C@H]3O)CC[C@]3(C)C(=CCC4[C@@]5(C)CC[C@H](O)[C@](C)(C(=O)O)C5CC[C@]43C)[C@@H]2[C@]1(C)O (some centres undefined),-2.64% [at 11.6 µM]

row,Compound,"activity change, negative = cytotoxicity"
1,COCC1OC(n2cnc3c(=O)[nH]cnc32)C(O)C1O (centres undefined),6.93%
2,CCOC(=O)c1ccc(NC2CCCCC2)c(N)c1,6.52%
3,C=C1C(OC(C)=O)[C@@]23CCC4[C@](C)(C(=O)O)CCC[C@@]4(C)[C@]2(O)CC[C@H]1C3 (some centres undefined),-1.31% [at 38.5 µM]
4,C[C@]12CC/C(=N\OCC(=O)O)C=C1CC[C@@H]1[C@@H]2[C@@H](O)C[C@@]2(C)[C@H]1CC[C@]2(O)C(=O)CO,13.8%
5,OCC1OC(Oc2cc(O)cc(/C=C/c3ccc(OC4OC(CO)C(O)C(O)C4O)cc3O)c2)C(O)C(O)C1O (centres undefined),-1.94% [at 25.3 µM]
6,Cc1ccccc1NC(=O)Nc1ccc(CN2C(=O)N([C@@H](CC(C)C)C(=O)N[C@@H](CC(=O)O)c3ccccc3)C(=O)C2(C)C)cc1,14.7%
7,COc1cc2c(c(O)c1OC/C=C(\C)CC/C=C(/C)CCC=C(C)C)CN(C(CCC(=O)O)C(=O)O)C2=O (centres undefined),-2.55% [at 25.3 µM]
8,CC1=CC[C@@]2(C)CC[C@@](O)(C(C)C)[C@@H]2[C@@H](O)C1,-4.54%
9,CC1(C)CC[C@]2(C(=O)O)CC[C@]3(C)C(=CCC4[C@@]5(C)CC[C@H](O[C@@H]6O[C@H](C(=O)O)[C@@H](O)[C@H](O[C@@H]7O[C@H](CO)[C@H](O)[C@H](O)[C@H]7O)[C@H]6O[C@@H]6O[C@H](CO)[C@@H](O)[C@H](O)[C@H]6O)C(C)(C)C5CC[C@]43C)[C@@H]2C1 (some centres undefined),-3.27% [at 6.55 µM]
10,CCC12CCCN3CCc4c(n(c5ccccc45)C(O)C1)C32 (centres undefined),6.36%
11,CCc1nn(CCO)c(CC)c1Oc1cc(C#N)cc(C#N)c1,7.24%
12,C=C1C(O)CCC2(C)CC3(OC)OC(=O)C(C)=C3CC12 (centres undefined),-1.07%
13,CCCN(CCN1CCN(c2ccccc2OC)CC1)C1CCc2ncsc2C1 (centres undefined),-3.59%
14,C=C(CCO)C(=O)OCC1OCC(OC(=O)C(=C)CCO[C@@H]2O[C@H](COC(=O)C(=C)CCO[C@@H]3O[C@H](CO)[C@@H](O)[C@H](O)[C@H]3O)[C@@H](O)[C@H](O)[C@H]2O)C(O)C1O (some centres undefined),-3.57% [at 25.3 µM]
15,C/C=C/C=C/C=C/C(=O)OC1C=C2C(O)OC(=O)[C@]2(O)[C@@]2(C)CCCC(C)(C)[C@H]12 (some centres undefined),-5.87% [at 25.3 µM]
16,C[C@@H](CC[C@@H]1[C@@]2(C)CCCC(C)(C)C2CC[C@@]1(C)O)CC(=O)O (some centres undefined),-0.501% [at 38.5 µM]
17,C/C=C/C=C/[C@@H]1O[C@](O)([C@H](CC)C(=O)NC/C=C/C=C(\C)[C@@H](OC)[C@@H](C)[C@@H]2O[C@H](/C=C/C=C/C=C(\C)C(=O)c3c(O)ccn(C)c3=O)[C@H](O)[C@@H]2O)[C@H](O)[C@H](O)C1(C)C,-0.13% [at 11.6 µM]
18,O=C(O)c1ccncc1Nc1nn(CCN2CCC(F)(F)CC2)c2ccc(F)cc12,3.55%
19,CCOc1ncc(S(=O)(=O)N2CCN(CC)CC2)cc1-c1nc2c(CC)n(CCOC)nc2c(=O)[nH]1,2.51%

# — PubChem BioAssay (NCATS)
